Compound activity from PubChem BioAssay.
MCF10A rerep = induces DNA re-replication in MCF 10a normal breast cells | MCF 10A DNA re-replication, Hoechst nuclear intensity, 48 h | Potency, µM (doses to about 46.1 µM), inactives show top-dose activity, positive = re-replication, usual class: activators | hit rate 2.9% among 350,000; note: % of control where 0% means no effect; nearly all actives have a fitted effect of over 50% in size
SW480 rerep = induces DNA re-replication in SW480 colon adenocarcinoma cells. SW480 DNA re-replication, Hoechst DNA content imaging, 48 h. Potency, µM (titrated, usually from 46.1 µM), inactives show at the highest dose re-replication activation, usual class: activators. hit rate 1.8% among 340,000; note: % of control where 0% means no effect; nearly all actives have a fitted effect of over 55% in size
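250 cells/well; 23 nL cpd via pin tool; 48 hr, 37 C, 5% CO2; Hoechst 40 min; imager read of total nuclear intensity, ex 405/em 500-530 nm.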
PINK1 modulator = modulators of PINK1 expression. Potency, µM (titrated, usually from 76.6 µM), for inactives: at the top dose activation (PINK1 increase), usual class: activators. AID 624263. PINK1 immunofluorescence, high-content cytometry, 24 h. hit rate 0.2% among 410,000; active = well fitted activation curve with a large enough effect; inconclusive = small, poorly fitted or top-dose-only effect; cell line not stated here; note: % of control where 0% means no effect; nearly all actives have a fitted effect of over 65% in size
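Measures PINK1 amount and localization on or inside mitochondria by immunofluorescence. Stable cells get compounds at 5 concentrations for 24 hours before fixation and staining; CCCP controls included.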
KB-3-1 tox = KB-3-1 parental cell cytotoxicity; AID 1347075; hit rate 1.4% among 400,000; KB-3-1 viability, CellTiter-Glo ATP luminescence, 72 h; Potency, µM (top dose mostly 46.1 µM), usual class: cytotoxic; note: % is set by controls: 0 for no effect and ±100 for the full control effect; nearly all actives have a fitted effect of over 60% in size
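Luminescent ATP read-out (CellTiter-Glo) measures survival of drug-naive KB-3-1 cells after 72 h compound exposure at 37 °C. Titration series was screened from lowest to highest concentration, with DMSO vehicle plates as background controls.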
KB-V1 MDR tox = kills drug-selected multidrug resistant KB-V1 cells; KB-V1 MDR cells viability, CellTiter-Glo, 72 h; Potency, µM (titrated, usually from 46.1 µM), usual class: cytotoxic; hit rate 3.4% among 400,000; AID 1347076; note: % is set by controls: 0 for no effect and ±100 for the full control effect; nearly all actives have a fitted effect of over 60% in size
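In this primary screen, KB-V1 cells overexpressing P-gp are incubated with library compounds (lowest to highest concentration) for 72 h at 37 degrees C before a luminescent ATP viability read.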
Starred values were filed as active, the others as inactive; i = inactive; ? = inconclusive; . = not tested or not shown; ! = not confirmed by another sample; [ ] = remark or other dose. A selection: hits, their analogues and other compounds. The true share with any hit is near 6.7%. Unless noted, calls come from the whole dose curve; as a rule, active = well fitted curve in the direction sought with a large enough effect; inconclusive = small, poorly fitted or top-dose-only effect, or another doubt; inactive = no such curve, though single readings can be large; an effect the other way counts as inactive or inconclusive. Potency is the fitted concentration of half-maximal effect.

SMILES | MCF10A rerep | SW480 rerep | PINK1 modulator | KB-3-1 tox | KB-V1 MDR tox
COc1cccc(NC(=O)c2ccccc2OCc2c(C)noc2C)c1 | 1% | -8% | 3% | i | ?
N#Cc1ccc(NC(=O)Nc2ccc(Cl)cc2)cc1 | -2% | 2% | ? | 21µM* | ?
Cc1ccc2nc(-c3ccncc3)c(NC3CCCCC3)n2c1 | 9% | 0% | 1% | ? | 21µM*
O=C(Nc1nnc(SCc2ccc(F)cc2)s1)c1ccccn1 | ? | 13µM* | 0% | ? | ?
CC(=O)Nc1c(-c2ccccc2)nc2cc(C)ccn12 | ? | -1% | -1% | i | i
CCCCC1CC2=C(C(=O)OC(C)(C)O2)C(c2ccc3ccccc3c2)O1 (centres undefined) | . | . | 5% | i | i
CC(=O)Nc1ccc(N=Cc2c(O)c3ccccc3oc2=O)cc1 | 5% | -15% | 4% | i | i
Cc1oc(-c2cccc(Cl)c2)nc1CN1CCCC(C(=O)NCCCN2CCOCC2)C1 (centres undefined) | ? | 12% | 8% | i | 13µM*
Cc1ccc(C(=O)NCCNC(=O)Cc2ccccc2)cn1 | 1% | ? | 1% | i | i
O=C(CN(Cc1ccccc1Cl)C(=O)c1ccc(CN2CCOCC2)o1)NCc1ccccc1 | 9% | 7% | 0% | i | 12µM*
CC(=O)Nc1ccc(C2CC(c3ccc(Cl)cc3)=NN2c2ccccc2)cc1 (centres undefined) | 169% | 1.5µM* | 4% | i | i
Cc1c(C(=O)NCc2ccc(F)cc2)oc2ccc(S(=O)(=O)N3CCCCC3)cc12 | . | . | 0% | ? | ?
CCOC(=O)c1c(NC(=O)c2ccco2)sc2c1CCCC2 | ? | -1% | 10% | i | i
C#CC(C)OCC1CNC(=S)O1 (centres undefined) | . | . | 2% | i | i
CCCCN1CCC(=O)C(C(=O)OCC)=C1C(=O)OCC | -1% | -1% | 1% | i | i
O=C1CCCC2=C1C1(CCCC1)N=C(Nc1nc3ccccc3s1)N2 | ? | -3% | 11µM* | i | i
Cc1c(C(=O)N/N=C/c2ccc(Cl)cc2)[nH]c2ccc(Cl)cc12 | ? | 2.1µM* | 0% | 1µM* | ?
Cc1nn(C)c(Cl)c1NC(=O)OCc1ccc(Cl)cc1Cl | ? | 2% | 7% | 4.1µM* | 2.6µM*
COc1ccc(NC(=S)NC23CN4CN(CN(C4)C2)C3)cc1 | -4% | 0.52µM* | 1% | i | i
COc1ccc(NC(=O)CN(C)CC(=O)Nc2ccccc2SC)cc1 | -1% | -1% | 0% | i | 21µM*
Cc1ccc(S(=O)(=O)CC(N)=O)cc1 | ? | 5% | 0%[38.3 µM] | i | i
O=c1/c(=C\c2cccn2-c2ccccc2)sc2nc3ccccc3n12 | ? | -6% | 12% | i | i
CCN(CC)c1ccc(-c2nn3c(-c4ccccc4OC)nnc3s2)cc1 | ? | 1.3µM* | ? | 0.82µM* | 1.5µM*
COc1cccc(CN(C(=O)c2oc3ccc(Br)cc3c2C)C2CCS(=O)(=O)C2)c1 (centres undefined) | . | . | -2% | i | i
CC1(C(=O)NS(=O)(=O)c2ccccc2Cl)CCN1C(=O)c1ccco1 (centres undefined) | . | . | 1% | i | i
SMILES | MCF10A rerep | SW480 rerep | PINK1 modulator | KB-3-1 tox | KB-V1 MDR tox
COC(=O)c1sc2cccc(F)c2c1S(=O)(=O)NCc1ccc(Cl)cc1 | . | . | 1% | i | ?
COC(=O)c1ccc(NC(=O)CSC2=Nc3ccccc3C3CC=NN23)cc1 (centres undefined) | -1% | -5% | 7% | i | 16µM*
CC(C)c1cc(=O)n2c(nc3ccccc32)[nH]1 | 7% | -2% | -2% | i | i
O=C(Nc1ccc(Br)cc1)c1cccc(N2C(=O)C3C4CCC(C4)C3C2=O)c1 (centres undefined) | ? | -1% | 2% | i | ?
COc1cc(NS(=O)(=O)c2ccc(NC(=O)COc3ccc(C)cc3)cc2)nc(OC)n1 | -2% | -10% | 1% | i | i
CC(=O)NC(=S)NNC(=O)CCc1ccccc1 | -14% | -15% | 3% | i | i
O=C(COc1ccc(Br)cc1Cl)NNC(=O)c1ccccc1 | -9% | 1% | 3% | i | i
O=C1Nc2ccccc2CCC1Sc1nnc(-c2ccc(Cl)cc2)s1 (centres undefined) | 17% | 6% | -2% | 21µM* | 18µM*
COC(=O)C1=CN(c2ccc(OC)cc2)C(N)=C(C#N)C1c1cccc2ccccc12 (centres undefined) | . | . | . | 18µM* | ?
CCOC(=O)/C=C1\CN(Cc2cc(OC)c(OC)c(OC)c2)S(=O)(=O)c2ccccc21 | ? | 1% | 2% | ? | 10µM*!
CCOc1cc(S(=O)(=O)Nc2ccc(CC)cc2)ccc1Cl | ? | 2% | 6%[38.3 µM] | ? | 15µM*
Cn1c(NCCc2ccncc2)nc2cc(-c3ccccc3)sc2c1=O | . | . | 2% | i | i
Cc1ccc(-n2c(=O)c3cccnc3n2CC(=O)Nc2ccc(Br)cc2)cc1C | . | . | 2% | i | i
Cc1ccc(-c2noc(CCC(=O)NCCCN3CCN(c4cccc(Cl)c4)CC3)n2)cc1 | ? | ? | 3% | 18µM* | 16µM*
Cc1ccc2oc(=O)c3cc(C(=O)N4CCN(c5ccccc5F)CC4)sc3c2c1 | . | . | 0% | i | i
CN(C)c1ccc(-c2ccnc3c2CC(C)(C(=O)NCc2ccccc2)O3)cc1 (centres undefined) | . | . | 3% | ? | ?
Cc1ccc(C(=O)Nc2ccccc2-c2ccccc2)cc1S(=O)(=O)Nc1cccc(C)c1C | 0% | 12% | -6%[38.3 µM] | i | i
NC(=O)c1ncn([C@@H]2O[C@H](CNCc3c(OCc4ccccc4F)ccc4ccccc34)[C@@H](O)[C@H]2O)n1 | -5% | -4% | 0% | i | i
CC(C)c1ccc(/C=C/C(=O)NC(=S)Nc2ccc(CN3CCOCC3)cc2)cc1 | 23µM* | 23% | 0% | i | ?
O=C(Cc1ccc(F)cc1)N/N=C/c1ccc(-c2ccc(Cl)c(C(=O)O)c2)o1 | ? | -6% | -1% | i | i
O=C(Nc1ncc2c(n1)-c1ccccc1CC2)c1ccc(Cl)cc1 | 10% | 14% | 1%[38.3 µM] | i | 9.2µM*
CC1CCCC(NC(=O)c2cccc(S(=O)(=O)N3CCOCC3)c2)C1C (centres undefined) | . | . | 6% | i | i
CC(=O)OC1c2c(ccc3ccc(=O)oc23)OC(C)(C)C1OC(=O)CC(C)C (centres undefined) | 4% | -7% | 2% | i | 12µM*
